Hits are enriched below; roughly 4.1% of the tested compounds scored in any of these assays.
DAX1 inh-1 = blocks DAX1 repression of SF-1 activated StAR promoter; inhibition, % at 6.8 µM; hit rate 1.1% among 370,000; HEK293T StAR-luciferase reporter, SF-1/DAX-1 repression relief;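 active means inhibition above the mean over all tested compounds plus 3 SD, cut at about 3.6% in these data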;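 further: 0% = DAX-1 cells with DMSO and 100% = cells lacking DAX-1 with DMSO; higher inhibition means more luminescence from relief of DAX-1 repression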
ssDAF-12 act = activates DAF-12 receptor from parasite S. stercoralis | activation, % at 6.8 µM | HEK293 ssDAF-12/GRIP1 lit1-tk-luc reporter, luminescence; % of 3 µM dafachronic acid response | AID 652126 | hit rate 1% among 370,000;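 active means activation above the mean over all tested compounds plus 3 SD, cut at about 0.9% in these data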;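 further: 0% = DMSO-only wells and 100% = 3 µM delta7-dafachronic acid wells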
DAX1 inh-2 = inhibitors of human orphan nuclear receptor DAX1 (NR0B1); P51843; AID 504766; HEK293 Gal4-DAX1 luciferase reporter, luminescence; hit rate 0.99% among 340,000; inhibition, % at 6.75 µM;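 active means inhibition above the mean over all tested compounds plus 3 SD, cut at about 4.2% in these data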;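 further: 0% = DAX1-transfected cells with DMSO and 100% = empty-vector control cells with DMSO; inhibition shows as a rise in luminescence from relieved DAX1 repression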
Target sequence (P51843 207-470 limits assumed): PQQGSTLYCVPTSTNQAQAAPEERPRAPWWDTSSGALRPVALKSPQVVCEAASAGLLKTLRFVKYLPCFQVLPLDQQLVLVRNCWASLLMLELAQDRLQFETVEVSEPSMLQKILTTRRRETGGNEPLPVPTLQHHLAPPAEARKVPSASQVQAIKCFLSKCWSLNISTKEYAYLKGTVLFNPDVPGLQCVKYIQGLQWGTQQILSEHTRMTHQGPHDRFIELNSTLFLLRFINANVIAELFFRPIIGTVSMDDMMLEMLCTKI
hgDAF12 agonist = agonists of H. glycines DAF-12 nuclear receptor | HEK293 GAL4-hgDAF12 UAS-luciferase reporter, agonist luminescence; normalized to butyrate control | activation, % at 6.8 µM | hit rate 1.8% among 370,000 | AID 687014;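 active means activation above a cutoff set at the mean of all screened compounds plus 3 SD, cut at about 10% in these data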;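 further: 0% = DMSO wells and 100% = sodium butyrate wells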
hcDAF-12 act = H. contortus DAF-12 activation, primary screen. HEK293 hcDAF-12 lit1-tk-luc reporter, luminescence; 0% DMSO, 100% Δ7-dafachronic acid. activation, % at 6.8 µM. hit rate 1.4% among 370,000. AID 652067;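 active means activation above the mean of all tested compounds plus 3 SD, cut at about 5.5% in these data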;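 further: 100% = response to 3 µM Δ7-dafachronic acid high control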
* marks the source's active call; other numbers are inactive results.

`COC(=O)c1ccc(NC(=O)CSc2ccccc2)cc1` gave DAX1 inh-1 2, ssDAF-12 act 0, DAX1 inh-2 7.4*, hgDAF12 agonist 5 and hcDAF-12 act 1.
Screening Cc1cc2nc(-c3ccc(Cl)cc3)c(CC3CCCCC3)n2c(C)c1Br returned DAX1 inh-1 3, ssDAF-12 act 1.4*, hgDAF12 agonist 4 and hcDAF-12 act 6.1*.
`CC1=CC(C)(C)N=C(NC#N)N1` gave DAX1 inh-1 0, ssDAF-12 act 1.0*, DAX1 inh-2 3, hgDAF12 agonist 0 and hcDAF-12 act -1.
`COCCn1c(SCC(=O)N2CC(=O)Nc3ccccc32)nc2ccccc2c1=O` gave DAX1 inh-1 0, ssDAF-12 act -1, DAX1 inh-2 -1, hgDAF12 agonist 1 and hcDAF-12 act 0.
O=C(NC1CCCCC1)c1cc(-c2ccccc2Cl)on1 was read as DAX1 inh-1 1, ssDAF-12 act -1, DAX1 inh-2 0, hgDAF12 agonist 8 and hcDAF-12 act 0.
Screening COc1cc(CNCCc2ccc(F)cc2)ccc1OCc1ccc(Cl)nc1 returned DAX1 inh-1 0, ssDAF-12 act -1, DAX1 inh-2 0, hgDAF12 agonist 2 and hcDAF-12 act 1.
Screening COc1cc(NC(=O)c2cc3ccccc3o2)c(OC)cc1Br returned DAX1 inh-1 1, ssDAF-12 act 0, DAX1 inh-2 0, hgDAF12 agonist 6 and hcDAF-12 act 1.
`COC(=O)C1=C(C)N(C)C(=NCc2ccccc2C(F)(F)F)NC1c1ccc(Cl)cc1` (configuration not stated) gave DAX1 inh-1 -2, ssDAF-12 act -1, hgDAF12 agonist 1 and hcDAF-12 act -1.
For Cc1ccc(-n2c(SCC(=O)Nc3ccccc3-c3ccccc3)nnc2-c2cnccn2)cc1 the results were DAX1 inh-1 -1, ssDAF-12 act -1, hgDAF12 agonist -3 and hcDAF-12 act -4.
COC(=O)c1ccc(CSc2nc3c(c(=O)[nH]2)CCC3)cc1 was read as DAX1 inh-1 3.7*, ssDAF-12 act -2, hgDAF12 agonist 1 and hcDAF-12 act 0.
Screening Cc1cc(C)nc(S/C=C/C(=O)c2ccccc2F)n1 returned DAX1 inh-1 1, ssDAF-12 act -2, DAX1 inh-2 6.2*, hgDAF12 agonist 0 and hcDAF-12 act -1.
For O=C(Nc1sc2c(c1C(=O)O)CCC2)c1cccs1 the results were DAX1 inh-1 1, ssDAF-12 act -1, DAX1 inh-2 2, hgDAF12 agonist 4 and hcDAF-12 act 5.7*.
CCc1cccc(NC2c3ccccc3C(=O)N2c2ccc(C)cn2)c1 (configuration not stated) was read as DAX1 inh-1 3, ssDAF-12 act 0, DAX1 inh-2 2, hgDAF12 agonist 12* and hcDAF-12 act 4.
`COC(=O)[C@]12C[C@H](CC(=O)N3CCC(c4ccccc4)CC3)C(=O)N(CCc3ccc(OC)c(OC)c3)C1=C[C@H](C(C)(C)C)O[C@@H]2C` gave DAX1 inh-1 -1, ssDAF-12 act -1, hgDAF12 agonist -1 and hcDAF-12 act 0.
For C[C@@H]1CN([C@H](C)CO)C(=O)c2cc(NC(=O)Nc3ccc(F)cc3)ccc2O[C@H]1CN(C)C(=O)Nc1ccc(C(F)(F)F)cc1 the results were DAX1 inh-2 -1.
For Cc1ccc(-c2cnn(-c3cccc([N+](=O)[O-])c3)c2N)cc1 the results were DAX1 inh-1 0, ssDAF-12 act -1, DAX1 inh-2 2, hgDAF12 agonist 11* and hcDAF-12 act -1.
`COc1ccccc1-c1nc(-c2ccc(Br)cc2)no1` gave DAX1 inh-1 1, ssDAF-12 act 1.5*, DAX1 inh-2 2, hgDAF12 agonist 9 and hcDAF-12 act 5.8*.
For CCOn1c(=O)c(-c2cc3ccccc3o2)[n+]([O-])c2ccccc21 the results were DAX1 inh-2 1.
For CN(C)S(=O)(=O)c1cccc(NC(=O)COC(=O)c2cc3ccccc3oc2=O)c1 the results were DAX1 inh-1 3, ssDAF-12 act 1, DAX1 inh-2 5.3*, hgDAF12 agonist 13* and hcDAF-12 act 4.
CCCCc1ccc(-c2nc(-c3ccncc3)no2)cc1 was read as DAX1 inh-1 2, ssDAF-12 act 0, DAX1 inh-2 1, hgDAF12 agonist 7 and hcDAF-12 act 0.
O=C(c1ccccc1)c1ccc2nc[nH]c2c1 was read as DAX1 inh-1 1, ssDAF-12 act 0, DAX1 inh-2 0, hgDAF12 agonist 7 and hcDAF-12 act 6.3*.
O=C(Nc1cc(Cl)cc(Cl)c1)c1cnn2cccnc12 was read as DAX1 inh-1 0, ssDAF-12 act -1, DAX1 inh-2 0, hgDAF12 agonist -1 and hcDAF-12 act 0.
`O=Cc1ccccc1OCc1ccc2c(c1)OCO2` gave DAX1 inh-1 1, ssDAF-12 act 0, DAX1 inh-2 4.5*, hgDAF12 agonist 10 and hcDAF-12 act 5.
`Cn1c(O)c(N=NC(=O)CNC(=O)c2ccco2)c2ccccc21` gave DAX1 inh-1 -1, ssDAF-12 act 0, DAX1 inh-2 -1, hgDAF12 agonist 0 and hcDAF-12 act 1.
Screening CCOC(=O)c1cccc(NC(=O)CN(C)S(=O)(=O)c2ccc(C)c(C)c2)c1 returned DAX1 inh-1 0, ssDAF-12 act -1, hgDAF12 agonist -2 and hcDAF-12 act -2.
`CC(C)C[C@H]1COc2cc(N3CCCC3)ccc2S(=O)(=O)N1C` gave DAX1 inh-1 -3, ssDAF-12 act -2, hgDAF12 agonist 1 and hcDAF-12 act -2.
CCC(=O)Oc1ccc(C(=O)Nc2cccc(C(=O)NCC(C)C)c2)cc1 was read as DAX1 inh-1 0, ssDAF-12 act -1, DAX1 inh-2 4.7*, hgDAF12 agonist 0 and hcDAF-12 act -1.
C[C@H]1CCCN1c1cccc2c1S(=O)(=O)N(C1CC1)CCCO2 was read as DAX1 inh-1 -1, ssDAF-12 act -1, hgDAF12 agonist -1 and hcDAF-12 act 0.
Screening CC(CCC(=O)Nc1nncs1)C(=O)O (configuration not stated) returned DAX1 inh-1 0, ssDAF-12 act -1, DAX1 inh-2 3, hgDAF12 agonist 0 and hcDAF-12 act 1.
Screening CCN(CC)CCN1C(=O)C(O)=C(C(C)=O)C1c1ccccc1[N+](=O)[O-] (configuration not stated) returned DAX1 inh-1 0, ssDAF-12 act 1.4*, DAX1 inh-2 1, hgDAF12 agonist 1 and hcDAF-12 act 6.3*.
For COc1ccccc1C(=O)NNC(=O)c1cccc(Br)c1 the results were DAX1 inh-1 1, ssDAF-12 act 0, DAX1 inh-2 2, hgDAF12 agonist 9 and hcDAF-12 act 5.
Screening Cc1cc(=O)[nH]c(N/N=C/c2c(C)nn(-c3ccccc3)c2Cl)n1 returned DAX1 inh-1 -2, ssDAF-12 act -2, DAX1 inh-2 -2, hgDAF12 agonist 0 and hcDAF-12 act -3.
Screening COC(=O)C[C@H]1CC[C@@H]2[C@H](COc3ccc(NC(=O)NCc4ccccc4)cc3C(=O)N2C)O1 returned DAX1 inh-1 -1, ssDAF-12 act -1, hgDAF12 agonist 1 and hcDAF-12 act 0.
